PglD inh: inhibitors of Campylobacter jejuni PglD acetyltransferase | purified PglD enzyme, DTNB colorimetric CoA detection | inhibition, % at 12.5 µM | 360,000 tested, 0.098% active | AID 602405; in the data active means inhibition above about 16%, passing the limit was not always enough
HIV Env fusion: HIV envelope-mediated fusion inhibition | 360,000 tested, 1.1% active | HeLa-JRFL Env/CEM21 cell fusion, luciferase | inhibition, % at 12.3 µM;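 active means mean replicate inhibition score of at least 50 and every replicate individually at or above 50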;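 further: 0% = plate neutral controls and 100% = maraviroc near 300 nM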
ALR inh: blocks human ALR sulfhydryl oxidase activity; purified ALR, DTT oxidation, H2O2 HRP-luminol luminescence; AID 485317; inhibition, % (no concentration beside the values); 290,000 tested, 3.8% active;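 active means mean replicate inhibition above about 79%, with every replicate also reaching it, limit read from the data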
Target sequence (P55789 whole entry, looked up): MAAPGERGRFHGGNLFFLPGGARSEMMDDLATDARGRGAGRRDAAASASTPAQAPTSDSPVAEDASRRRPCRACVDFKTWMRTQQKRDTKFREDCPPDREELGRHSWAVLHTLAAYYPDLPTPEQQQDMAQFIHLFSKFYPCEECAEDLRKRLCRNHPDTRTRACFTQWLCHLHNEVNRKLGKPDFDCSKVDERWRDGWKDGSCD
CFTR F508del cor: correctors of CFTR F508del function in bronchial epithelial cells. CFBE cells, YFP halide quenching; stimulated with forskolin plus potentiator P3; % fluorescence drop versus neutral controls. activity (quench increase), % at 7.58 µM. 350,000 tested, 0.36% active. AID 720511;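 active means mean added fluorescence quench of at least 8% versus neutral control, with both replicates also reaching 8%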;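 further: cells transiently co-express mutant CFTR-F508del with the halide-sensitive YFP; corrector assay measuring rescue of mutant channel to the surface after 24 h compound exposure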
NSD2 inh: inhibitors of human histone methyltransferase NSD2; O96028; NSD2 peptide methylation, AlphaScreen, 120 min; inhibition, % at 12.5 µM; 310,000 tested, 0.54% active; in the data active means inhibition above about 50%
Casp6 inh: blocks human caspase-6 cleavage activity; purified caspase-6, Z-VEID-R110 cleavage fluorescence; 350,000 tested, 0.53% active; inhibition, % at 12.5 µM;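 active means mean inhibition across replicates at least about 35%, with every replicate also reaching that limit, limit read from the data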;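 further: 0% = median of neutral control wells and 100% = no fluorescence left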
Active calls of the source: *; nt = no result given; [ ] = remark or other dose. This is a sample that favours compounds with a hit; in the whole collection about 4.1% have one here.

SMILES | PglD inh | HIV Env fusion | ALR inh | CFTR F508del cor | NSD2 inh | Casp6 inh
Cc1ccccc1S(=O)(=O)NCC[C@@H]1CC[C@H](NC(=O)C2CCCC2)[C@@H](CO)O1 | 3 | 15[16.7 µM] | nt | -1 | nt | 0
CCSC1=N/C(=C\c2ccc(C(=O)O)cc2)C(=O)S1 | 1 | -28 | 71 | nt | -2 | nt
Cc1nnc(Nc2ccc3c(c2)OCO3)c2ccccc12 | 4 | nt | 88* | nt | nt | nt
C[C@@H]1CN([C@@H](C)CO)C(=O)Cc2cc(NS(=O)(=O)c3ccc(F)cc3)ccc2O[C@H]1CN(C)C(=O)Nc1ccccc1 | 6 | 1[16.7 µM] | nt | -1 | nt | -3
Cc1ccc(NC(=O)CSC2=C(C#N)C(c3ccco3)CC(=O)N2)cc1 (stereo unspecified) | nt | nt | 99* | nt | 1 | nt
C=C1C(=O)[C@]23C[C@H]1CC[C@H]2[C@]1(C)[C@@H](OC(C)=O)CC[C@@](C)(C(=O)O)[C@H]1C[C@@H]3O | 0 | 1 | nt | 8.6* | nt | 9
COc1ccccc1NC(=O)CSc1nc2c(sc3ccccc32)c(=O)n1CCN(C)C | 2 | 7 | 99* | 1 | 2 | 4
O=S(=O)(c1ccc(-c2csc(-c3cccnc3)n2)cc1)N1CCCCC1 | -7 | -18 | 62 | nt | 0 | 2
OCCNc1nc(N2CCN(c3ccccc3)CC2)nc2ccccc12 | 8 | -21 | 98* | -4 | 2 | -3
CN(C)c1ccc(/C(=N\O)C(F)(F)F)cc1 | 0 | nt | 98* | -4 | 0 | -1
CO[C@H]1CN(C)C(=O)c2cc(NC(C)=O)ccc2OC[C@@H](C)N(Cc2cccnc2)C[C@@H]1C | 2 | -14[16.7 µM] | nt | 2 | nt | nt
COc1ccccc1N=c1oc2cc(O)ccc2cc1C(=O)NCC1CCCO1 (stereo unspecified) | nt | 8 | 92* | nt | 22 | nt
CC1CC(Nc2ccccc2)c2ccccc2N1C(=O)c1cccnc1 (stereo unspecified) | -6 | 20 | 100* | nt | 3 | nt
Cc1ccc(/C=N/n2c(-c3ccco3)n[nH]c2=S)cc1 | nt | 5 | 63 | -1 | 7 | -7
CN1CCN(CCCNC(=O)c2cn(C)c3ccc(S(=O)(=O)N(C)C)cc3c2=O)CC1 | 2 | 3 | -2 | -2 | nt | -23
Cc1ccc(SCc2cc(=O)c3c(=O)n(-c4ccccc4)[nH]c3[nH]2)cc1 | 2 | 9 | 94* | -1 | 27 | 6
C[C@@]12C(=O)N(c3cccc(F)c3)C(=O)N1[C@H](c1ccc(Cl)cc1)[C@@H]1C(=O)N(C3CCCCC3)C(=O)[C@@H]12 | 1 | 1 | 3 | 1 | nt | -4
O=C(O)C1Cc2ccccc2CN1S(=O)(=O)c1ccc2ccccc2c1 (stereo unspecified) | -2 | nt | 95* | nt | 3 | nt
Clc1ccc2[nH]c3c(NCCCN4CCOCC4)ncnc3c2c1 | 5 | nt | -9 | nt | 9 | nt
CC(C)CC#Cc1ccc2c(c1)O[C@H](CN(C)S(=O)(=O)c1ccc(F)cc1)[C@@H](C)CN([C@H](C)CO)S2(=O)=O | 0 | 0[16.7 µM] | nt | 0 | nt | -3
COC(=O)CC1OCC=C2CN3CCC45C6=CC(=O)C(=O)C([N+](=O)[O-])=C6NC4C1C2CC35 (stereo unspecified) | -2 | -1 | nt | -4 | nt | 69*
NC(=O)C1CCN(C(=O)CSc2nc(O)cc(=O)[nH]2)CC1 | 5 | -12 | 3 | 1 | -2 | -3
Cc1ccc(C(=O)Cc2ccccc2)cc1 | nt | nt | nt | -2 | 0 | -3
COc1ccc2cc(C(c3nnnn3C3CCCC3)N3CCc4ccccc4C3)c(=O)[nH]c2c1 (stereo unspecified) | 0 | -75 | -19 | nt | 0 | 47*
CO[C@@H](CN(C)C(=O)c1ccc2c(c1)OCO2)[C@@H](C)CN([C@H](C)CO)S(=O)(=O)c1ccc(Cl)cc1 | 1 | nt | nt | 0 | nt | 2
SMILES | PglD inh | HIV Env fusion | ALR inh | CFTR F508del cor | NSD2 inh | Casp6 inh
O=S(=O)(Nc1ccccc1O)c1ccc(Cl)nc1 | 2 | -9 | 99* | -1 | -1 | 3
O=C(c1ccc(F)cc1)N1CC[C@@H]2[C@@H](CO)Nc3ccc(-c4ccccc4F)cc3[C@@H]21 | -2 | nt | nt | -3 | nt | 4
Cc1ccc(/C=C/C(=O)NCc2ccc3c(c2)OCO3)o1 | nt | -2 | 92* | nt | 3 | nt
Cc1cc2c(cc1S(=O)(=O)Nc1ccc(F)cc1)n(C)c(=O)c(=O)n2C | 1 | -10 | -10 | 11* | nt | -1
Oc1ccc(-c2nc(=S)[nH][nH]2)cc1 | 1 | nt | nt | nt | 37 | nt
CCS(=O)(=O)N1CCN=C1SCc1cccnc1 | nt | -12 | 98* | 5 | -2 | -1

Source: PubChem BioAssay (Broad Institute)
